Results as given in PubChem BioAssay (Tox21).
“And” between values parts separate entries of the source, which are not always exact repeats. Equal entries are not always repeated. Records with an inconclusive call do not appear. A number with no mark means an inactive call. The source made the active and inactive calls. The call rests on the fitted dose curve; in most records, active means well fitted cell-killing curve with a large enough effect in the repeat runs; inconclusive means weak or mixed curves, or effect the other way; inactive means flat fitted curve, though single readings scatter.

test: qHTS assay to identify small molecule antagonists of the constitutive androstane receptor (CAR) signaling pathway - cell viability counter screen (AID 1224837); settings: HepG2-CYP2B6-hCAR viability, CellTiter-Fluor, 23 h, co-treated with 50 nM CITCO; series mostly up to 92.4 µM; activity change, negative = cytotoxicity: at the top concentration; further: nearly all actives have a fitted effect of over 45% in size
How it was run: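 HepG2 cells stably expressing hCAR and a CYP2B6-2.2kb reporter were plated and pre-incubated 4 hr at 37 C/5% CO2, then given compounds at 15 concentrations plus 50 nM CITCO (final). After 23 hr, viability was read by CellTiter-Fluor fluorescence.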
On the % scale 0 is the no-effect control and ±100 the full control effect; potency means the concentration at half of the fitted maximal effect.

Structure (SMILES) | Potency | activity change, negative = cytotoxicity
COc1ccc2c(c1OC)C(=O)O[C@@H]2[C@H]1c2cc3c(cc2CCN1C)OCO3 | 7.62 µM (active) | 
CC(Cc1ccc(OCC(=O)O)cc1)NCC(O)c1csc(C(F)(F)F)n1 (configuration not stated) |  | -15.1%
Nc1ccc(Cl)cc1C(=O)c1ccccc1F |  | -4.56% [at 42.5 µM]
O=c1c2ccccc2c(=O)c2c1cc(Cl)c1[nH]c3c([nH]c12)c(Cl)cc1c(=O)c2ccccc2c(=O)c13 |  | -11.7%
CCc1cccc(C)c1N(C(=O)CCl)[C@@H](C)COC |  | -21.8%
COP(=O)(OC)O/C(=C\Cl)c1cc(Cl)c(Cl)cc1Cl |  | -0.228%
C=Cc1cccc(CCl)c1 |  | 8.3% [at 240 µM]
CNC(C)(C)Cc1ccccc1 |  | 5.05% [at 42.5 µM]
CCC(C)Br (configuration not stated) |  | 0.527%
OCC(Br)CBr (configuration not stated) |  | -3.44%
ClC1=C(Cl)[C@]2(Cl)[C@H]3[C@H]([C@@H]4C=C[C@H]3C4)[C@@]1(Cl)C2(Cl)Cl | inactive | 
CCOP(=S)(OCC)SC(CCl)N1C(=O)c2ccccc2C1=O (configuration not stated) |  | -0.577%
Oc1ccc(Cl)c(Cl)c1 |  | 4.02%
COC(=O)C(C)N(C(=O)c1ccco1)c1c(C)cccc1C (configuration not stated) |  | 3.85%
COP(=S)(NC(C)C)Oc1ccc(C)cc1[N+](=O)[O-] (configuration not stated) |  | -4.65%
Clc1ccc(C(Cl)(Cl)Cl)cc1Cl |  | -1.05%
Cc1ccc(C)c2ccccc12 |  | 2.36%
COc1cnc(OC)n2nc(NS(=O)(=O)c3c(OCC(F)F)cccc3C(F)(F)F)nc12 |  | 2.19%
CC(O)C(=O)[O][Hg][c]1ccccc1 (configuration not stated) | 4.86 µM (active) | 

Structure (SMILES) | Potency | activity change, negative = cytotoxicity
CCCCCON=O |  | 11.7%
CNC(=O)/C=C(\C)OP(=O)(OC)OC |  | 2.53%
CC(C)N(C(=O)SC/C(Cl)=C/Cl)C(C)C |  | 5.5%
CC[N+]1(CC)CCC(OC(=O)C(O)(c2ccccc2)c2ccccc2)C1 (configuration not stated) |  | -4.68% [at 42.5 µM]
[O]=[Cr](=[O])([OH])[O][Cr](=[O])(=[O])[OH] | 11 µM (active) and 9.67 µM (active) | 
C[C@@H]1CC2=CC(=O)CC[C@@H]2[C@H]2CC[C@@]3(C)[C@@H](CC[C@]3(C)O)[C@@H]21 |  | 1.2% [at 42.5 µM]
CCCCc1ccccc1 |  | 2.42%
CC(=O)C(Cl)C(=O)N(C)C (configuration not stated) |  | -17.5%
Clc1ccc(C2(Cn3cncn3)OCCO2)c(Cl)c1 |  | 0.842%
CCC1COC(Cn2cncn2)(c2ccc(Cl)cc2Cl)O1 (configuration not stated) |  | 0.381%
COc1c2c(cc3c1OCO3)CCN(C)C2 |  | -10.9% [at 42.5 µM]
CNC(=O)Oc1cc(C)cc(C(C)C)c1 |  | 5.13%
CSC(C)(C)/C=N/O |  | -0.0398%
Nc1cc(Cl)ccc1Cl |  | 4.5%
C=CCBr |  | 4.46%
CC[C@H](C)[C@H]1O[C@]2(C=C[C@@H]1C)C[C@@H]1C[C@@H](C/C=C(\C)[C@@H](O[C@H]3C[C@H](OC)[C@@H](O[C@H]4C[C@H](OC)[C@@H](NC)[C@H](C)O4)[C@H](C)O3)[C@@H](C)/C=C/C=C3\CO[C@@H]4[C@H](O)C(C)=C[C@@H](C(=O)O1)[C@]34O)O2 | 9.69 µM (active) | 
N#CCCl |  | -6.58%
CN=C=O |  | 0.407%
